Screening data (PubChem BioAssay)
Hedgehog inh = blocks Sonic Hedgehog signaling | Shh-LIGHT2 Gli-luciferase reporter, 30 h | inhibition, % (concentration not given with the values) | hit rate 2.1% among 22,000;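 active means mean inhibition across valid replicates above about 65%, limit read from the data; inconclusive means mean under the limit, yet half or more replicates past it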;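 further: pathway switched on by Shh-conditioned medium diluted 1 in 25 in low serum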
NOMO-1 viab = STK33 inhibitor candidate reducing NOMO-1 cell viability; inhibition, % (no concentration beside the values); AID 2330; NOMO-1 AML viability, CellTiter-Glo luminescence, 72 h; hit rate 7.5% among 37,000; in the data active means inhibition above about 80%; inconclusive means no clear call, values can overlap the other calls
MITF inh = inhibitors of MITF. inhibition, % (test concentration not listed). hit rate 0.28% among 37,000. TRPM1 promoter luciferase, luminescence, 24 h; in the data active means inhibition above about 85%; inconclusive means no clear call, values can overlap the other calls; inactive means below about 68%;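 further: human melanocyte line stably carrying TRPM1 promoter luciferase reporter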
Numbers without * were called inactive. An excerpt weighted towards active compounds, which were near 7.9% of everything screened.

CS(=O)(=O)N(CC(=O)Nc1ccc(Br)cc1F)c1cccc([N+](=O)[O-])c1 was read as NOMO-1 viab -11.2 and MITF inh 8.3.
For CC(Oc1ccccc1)C(=O)Nc1cc([N+](=O)[O-])ccc1O (stereo not given) the results were NOMO-1 viab 3.4 and MITF inh 100.1*.
For Cc1ccc(NC(=O)c2cccc(S(=O)(=O)Nc3cccc(C(=O)O)c3)c2)cc1 the results were NOMO-1 viab -12.5 and MITF inh 9.1.
`C[C@H](CO)N1C[C@H](C)[C@H](CN(C)S(=O)(=O)c2ccccc2)Oc2c(NC(=O)c3nc4ccccc4s3)cccc2C1=O` gave Hedgehog inh 1.7, NOMO-1 viab 87.7* and MITF inh 22.5.
For C[C@@H]1CN([C@@H](C)CO)C(=O)c2cccc(NC(=O)Nc3ccc4c(c3)OCO4)c2O[C@@H]1CN(C)Cc1ccc(Cl)c(Cl)c1 the results were Hedgehog inh 20.4, NOMO-1 viab 55.8 and MITF inh -21.9.
`COc1ccccc1NC(=O)CSC1CC(=O)N(c2ccc(I)cc2)C1=O` (stereo not given) gave NOMO-1 viab -13.5 and MITF inh -5.8.
For CCn1c(SCC(=O)Nc2ccc(F)c(F)c2)nnc1-c1ccncc1 the results were NOMO-1 viab 10.3 and MITF inh 2.8.
Screening O=C(COc1ccccc1Cl)Nc1cccc(Oc2ccc3c(c2)C(=O)NC3=O)c1 returned NOMO-1 viab -8.2 and MITF inh -14.7.
For COc1ccc(Oc2ccc(NC(=O)C(C)N3C(=O)C4C5C=CC(C6CC56)C4C3=O)cc2)cc1 (stereo not given) the results were NOMO-1 viab 17.7 and MITF inh 25.7.
For C[C@@H]1CN([C@@H](C)CO)C(=O)c2cc(NS(=O)(=O)c3cccs3)ccc2O[C@@H]1CN(C)S(=O)(=O)c1ccc(Cl)cc1 the results were Hedgehog inh 9.0, NOMO-1 viab 6.8 and MITF inh 9.7.
`O=C(Nc1ccccc1)Nc1ccc2nnsc2c1` gave Hedgehog inh -63.0, NOMO-1 viab 82.9* and MITF inh -20.3.
`C[C@@H]1CCCCO[C@@H](CN(C)C(=O)c2ccccc2)[C@@H](C)CN([C@H](C)CO)C(=O)c2cc(NC(=O)c3ccccc3)ccc2O1` gave NOMO-1 viab 14.8 and MITF inh -1.0.
`COc1ccc(NC(=O)Nc2cccc3c2O[C@H](CN(C)Cc2ccc(C(=O)Nc4ccccc4N)cc2)[C@H](C)CN([C@@H](C)CO)C3=O)cc1` gave NOMO-1 viab 126.6* and MITF inh 8.5.
COc1ccc(C(=O)Nc2sc3c(c2C(=O)NC2CCS(=O)(=O)C2)CCCC3)cc1OC (stereo not given) was read as NOMO-1 viab -3.1 and MITF inh 6.8.
`O=C(Nc1ccccc1C(=O)O)c1cccc(S(=O)(=O)Nc2cccc(C(F)(F)F)c2)c1` gave NOMO-1 viab 20.9 and MITF inh 5.9.
`C[C@@H]1CN([C@H](C)CO)C(=O)Cc2cc(NC(=O)Nc3ccccc3)ccc2O[C@@H]1CN(C)CC1CCCCC1` gave NOMO-1 viab 104.4* and MITF inh 7.5.
`C=C1C(=O)O[C@H]2C1CC[C@@](C)(O)[C@@H]1C[C@H](O)C(=C)[C@@H]12` (stereo not given in full) gave Hedgehog inh 38.8.
CN(C)/C=N/c1c(C#N)cnn1-c1ncnc2sc3c(c12)CCC3 was read as NOMO-1 viab 9.2 and MITF inh 2.1.
`CC(C)NC(=O)Nc1ccc2c(c1)C(=O)N([C@H](C)CO)C[C@@H](C)[C@H](CN(C)C)O2` gave NOMO-1 viab -8.0 and MITF inh -3.4.
`CC(Oc1ccc(C(C)(C)C)cc1)c1nc(-c2cccnc2)no1` (stereo not given) gave NOMO-1 viab 81.3* and MITF inh 62.5.
`CC(C)NC(=O)N(C)C[C@H]1Oc2ccc(NC(=O)c3ccncc3)cc2CC(=O)N([C@@H](C)CO)C[C@@H]1C` gave NOMO-1 viab 18.4 and MITF inh -3.3.
`Cc1ccc(S(=O)(=O)Nc2ccc3c(c2)C(=O)N([C@@H](C)CO)C[C@@H](C)[C@@H](CN(C)Cc2ccc(Cl)c(Cl)c2)O3)cc1` gave Hedgehog inh 14.7, NOMO-1 viab 117.4* and MITF inh 75.1.
`CC(=O)c1ccc(NC(=O)COc2ccccc2C(N)=O)cc1` gave NOMO-1 viab 12.1 and MITF inh -75.2.
Screening COc1ccc(NC(=O)CSc2nc3ccc([N+](=O)[O-])cc3[nH]2)cc1 returned NOMO-1 viab 27.5 and MITF inh 16.0.
Cc1noc(C)c1S(=O)(=O)Nc1ccc2c(c1)C(=O)N([C@H](C)CO)C[C@H](C)[C@H](CN(C)Cc1ccc(C(=O)Nc3ccccc3N)cc1)OCCCC[C@@H](C)O2 was read as NOMO-1 viab 139.1* and MITF inh -4.3.
Screening O=S(=O)(c1ccc(-c2ccccn2)s1)N1CCCCC1 returned Hedgehog inh -6.0, NOMO-1 viab 15.1 and MITF inh -1.0.
For Cc1c(C(=O)Nc2cnccn2)oc2ccccc12 the results were NOMO-1 viab 112.3* and MITF inh -1.6.
